Experiment [1] is described as follows: qHTS assay to identify aromatase inhibitors - cell viability counter screen (AID 743084).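 Also: cells stimulated with testosterone during compound exposure; nearly all actives have a fitted effect of over 55% in size.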 Also: potency is read from the fitted curve at half-maximal effect. In general terms: In qHTS, concentration-response curves come from the screen itself.
For experiment [2], the target named is Aryl hydrocarbon receptor (Homo sapiens) (UniProt P35869). The experiment can be described thus: qHTS assay to identify small molecule that activate the aryl hydrocarbon receptor (AhR) signaling pathway (AID 743085). Also: nearly all actives have a fitted effect of over 15% in size. Also: potency is read from the fitted curve at half-maximal effect.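 As to activation: HG2L7.5c1 human HepG2 liver cells with stably integrated DRE-driven firefly reporter; series mostly up to about 70 µM.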 A digest of the protocol:
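Steps: seed HepG2-AhR-luc cells; allow 5 h at 37C; pin-transfer test compound or vehicle; incubate 24 h at 37C; add viability dye (30 min, 37C) and read fluorescence; add luciferase substrate (30 min, RT) and read luminescence.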

The nature of experiment [3]: qHTS assay to identify small molecule that activate the aryl hydrocarbon receptor (AhR) signaling pathway - cell viability counter screen (AID 743086). Also: nearly all actives have a fitted effect of over 45% in size. Also: potency is read from the fitted curve at half-maximal effect. The method, boiled down:
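HepG2-AhR-luc (HG2L7.5c1) cells, 4000/well, were preincubated 5 h at 37C, exposed to compound in qHTS format for 24 hr at 37C, then given CellTiter-Fluor for 30 min; viability was read as fluorescence in the reporter wells.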

The target in experiment [4] is Peroxisome proliferator-activated receptor gamma (Homo sapiens) (UniProt P37231). The experiment can be described thus: qHTS assay to identify small molecule agonists of the peroxisome proliferator-activated receptor gamma (PPARg) signaling pathway (AID 743094; active = well fitted activation curve with a large enough effect in the signal ratio in the repeat runs, not every such curve was filed as active; the % refers to the signal ratio; also: potency is read from the fitted curve at half-maximal effect). The method, boiled down:
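Agonism was assessed in a beta-lactamase reporter system, HEK293H cells with a stably integrated UAS-bla construct under PPARg control; the 17 h treatment at 37C preceded a 1 h room-temperature FRET substrate read.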

Experiment [5] is described as follows: qHTS assay to identify small molecule antagonists of the peroxisome proliferator-activated receptor gamma (PPARg) signaling pathway - cell viability counter screen (AID 743194). Also: nearly all actives have a fitted effect of over 55% in size. Also: potency is read from the fitted curve at half-maximal effect. The method, boiled down:
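PPARg-UAS-bla HEK293H cells were plated, rested 5 h at 37 C, then treated with compounds plus rosiglitazone (50 nM final) for 17 h at 37 C; viability was then read by CellTiter-Glo luminescence after 30 min at room temperature.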

The nature of experiment [6]: qHTS assay for small molecule agonists of the antioxidant response element (ARE) signaling pathway - cell viability counter screen (AID 743203; calls by dose curve; also: nearly all actives have a fitted effect of over 55% in size; also: potency is read from the fitted curve at half-maximal effect). The method, boiled down:
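ATP content via CellTiter-Glo luminescence served as the viability measure. Cells: ARE-bla HepG2, 2,000 per well. Exposure: 16 hrs, 37C/5% CO2.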

A short description of experiment [7]: qHTS assay for small molecule activators of the heat shock response signaling pathway - cell viability counter screen (AID 743209). Also: nearly all actives have a fitted effect of over 50% in size. A digest of the protocol: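 Compounds dissolved in DMSO were added to overnight-plated HSE-bla HeLa cells and left 5 h at 37 C. Cell viability was quantified by luminescence using CellTiter-Glo.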
Experiment [8] can be described thus: qHTS assay to identify small molecule agonists of the peroxisome proliferator-activated receptor delta (PPARd) signaling pathway - cell viability counter screen (AID 743211). Also: nearly all actives have a fitted effect of over 55% in size. Also: potency is read from the fitted curve at half-maximal effect. The method, boiled down:
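Viability of GeneBLAzer PPARd UAS-bla HEK293H cells was assessed after 17 h compound incubation at 37C, using CellTiter-Glo reagent added after the reporter read and luminescence recorded 30 min later.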

Experiment [9] concerns the target Peroxisome proliferator-activated receptor delta (Homo sapiens) (UniProt Q03181). As to the kind of experiment: qHTS assay to identify small molecule agonists of the peroxisome proliferator-activated receptor delta (PPARd) signaling pathway (AID 743212; calls by dose curve). A digest of the protocol:
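Beta-lactamase reporter read by fluorescence (LiveBLAzer B/G FRET, 2 h, room temperature). Test agents, in DMSO, incubated at 37 C with PPARd-bla HEK293H cells.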

Experiment [10] is described as follows: qHTS assay to identify small molecule antagonists of the peroxisome proliferator-activated receptor delta (PPARd) signaling pathway - cell viability counter screen (AID 743213). Also: nearly all actives have a fitted effect of over 50% in size. Also: potency is read from the fitted curve at half-maximal effect. The method, boiled down:
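PPARd-bla HEK293H cells (3000/well) got compound plus 300 nM L165041 agonist for 17 h at 37 C. Viability in the same wells came from CellTiter-Glo luminescence after 30 min at room temperature.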

Experiment [11] has as its target Peroxisome proliferator-activated receptor delta (Homo sapiens) (UniProt Q03181). As to the kind of experiment: qHTS assay to identify small molecule antagonists of the peroxisome proliferator-activated receptor delta (PPARd) signaling pathway (AID 743215; active = well fitted inhibition curve with a large enough effect in the signal ratio in the repeat runs, not every such curve was filed as active; the % refers to the signal ratio;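 also: cells stimulated with agonist L165041 at 300 nM final during compound exposure; series mostly up to about 62 µM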). A digest of the protocol: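 Here, a reporter line (HEK293H, beta-lactamase under a UAS) measures PPARd signaling. Compounds are tested against agonist L165041 at 300 nM final concentration over 17 h at 37 C, with fluorescence read after substrate.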

For experiment [12], the target named is Bile acid receptor (Homo sapiens) (UniProt Q96RI1). The experiment can be described thus: qHTS assay to identify small molecule antagonists of the farnesoid-X-receptor (FXR) signaling pathway (AID 743217; active = well fitted inhibition curve with a large enough effect in the signal ratio in the repeat runs, not every such curve was filed as active; the % refers to the signal ratio; also: potency is read from the fitted curve at half-maximal effect). A digest of the protocol:
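Test compounds are pin-transferred onto FXR-bla HEK 293T cells, then chenodeoxycholic acid is added at 50 uM final. After 16 h at 37 °C, LiveBLAzer B/G substrate is applied for 2 h at room temperature and fluorescence read.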

Experiment [13] is described as follows: qHTS assay to identify small molecule agonists of the farnesoid-X-receptor (FXR) signaling pathway - cell viability counter screen (AID 743218). Also: nearly all actives have a fitted effect of over 45% in size. Also: potency is read from the fitted curve at half-maximal effect. A digest of the protocol: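 Quantitative HTS counter screen measuring ATP-based viability via CellTiter-Glo luminescence in HEK 293T cells carrying a UAS-driven beta-lactamase reporter, after 16 h compound exposure at 37 C.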

For experiment [14], the target named is Bile acid receptor (Homo sapiens) (UniProt Q96RI1). As to the kind of experiment: qHTS assay to identify small molecule agonists of the farnesoid-X-receptor (FXR) signaling pathway (AID 743220; active = well fitted activation curve with a large enough effect in the signal ratio in the repeat runs, not every such curve was filed as active; the % refers to the signal ratio). The method, boiled down:
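FXR-UAS-bla HEK 293T cells carrying a UAS-driven beta-lactamase reporter were plated for 5 h at 37C/5% CO2, then exposed to DMSO-dissolved Tox21 10K compounds for 16 h at 37C. A LiveBLAzer B/G FRET substrate was loaded for 2 h at room temperature before fluorescence reading.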

A short description of experiment [15]: qHTS assay to identify small molecule antagonists of the farnesoid-X-receptor (FXR) signaling pathway - cell viability counter screen (AID 743221; active = well fitted cell-killing curve with a large enough effect in the repeat runs, not every such curve was filed as active; also: nearly all actives have a fitted effect of over 50% in size; also: potency is read from the fitted curve at half-maximal effect). A digest of the protocol:
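Quantitative HTS of the Tox21 10K library run in parallel with the beta-lactamase reporter read. HEK 293T cells carrying a UAS-driven bla reporter got compound and 50 uM CDCA (final) for 16 h; ATP-based luminescence followed.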

The target of experiment [16] is Vitamin D3 receptor (Homo sapiens) (UniProt P11473). The experiment can be described thus: qHTS assay to identify small molecule agonists of the vitamin D receptor (VDR) signaling pathway (AID 743222; calls by dose curve). A digest of the protocol:
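Tox21 cell reporter format: VDR-bla line, 16 h compound exposure in 5% CO2 at 37C, then fluorescence intensity after 2 h with LiveBLAzer B/G FRET substrate.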

Experiment [17] in a line: qHTS assay for small molecule activators of the heat shock response signaling pathway (AID 743210; active = well fitted activation curve with a large enough effect in the signal ratio in the repeat runs, with a control signal flat, not every such curve was filed as active; the % refers to the signal ratio; also: series mostly up to about 63 µM). A digest of the protocol:
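Heat shock element–beta-lactamase HeLa reporter cells; qHTS with compounds for 5 h at 37 C; detection by FRET substrate fluorescence after 2.5 h at RT.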

The target in experiment [18] is Vitamin D3 receptor (Homo sapiens) (UniProt P11473). The experiment can be described thus: qHTS assay to identify small molecule antagonists of the vitamin D receptor (VDR) signaling pathway (AID 743223; active = well fitted inhibition curve with a large enough effect in the signal ratio in the repeat runs, not every such curve was filed as active; the % refers to the signal ratio; also: potency is read from the fitted curve at half-maximal effect). A digest of the protocol: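 Fluorescence from LiveBLAzer B/G FRET substrate, read after 2 h at room temperature, reflects beta-lactamase reporter activity in VDR-bla cells treated 16 h at 37C with compounds and agonist 1alpha,25-dihydroxyvitamin D3 (3 nM final).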
Sequence of Vitamin D3 receptor (Homo sapiens) (P11473 whole entry, looked up): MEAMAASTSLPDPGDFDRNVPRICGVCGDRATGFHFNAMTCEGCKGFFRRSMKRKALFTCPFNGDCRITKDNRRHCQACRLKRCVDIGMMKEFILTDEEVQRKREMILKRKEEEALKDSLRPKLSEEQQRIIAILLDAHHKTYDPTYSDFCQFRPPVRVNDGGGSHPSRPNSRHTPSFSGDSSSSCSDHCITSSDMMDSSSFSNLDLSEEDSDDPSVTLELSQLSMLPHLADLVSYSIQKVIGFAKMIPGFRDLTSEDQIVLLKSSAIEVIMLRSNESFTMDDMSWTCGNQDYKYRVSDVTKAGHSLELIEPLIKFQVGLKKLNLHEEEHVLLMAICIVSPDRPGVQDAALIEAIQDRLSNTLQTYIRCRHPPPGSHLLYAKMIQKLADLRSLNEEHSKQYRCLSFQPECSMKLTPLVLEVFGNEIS

Experiment [19] can be described thus: qHTS assay for small molecule agonists of the antioxidant response element (ARE) signaling pathway (AID 743202; active = well fitted activation curve with a large enough effect in the signal ratio in the repeat runs, not every such curve was filed as active; the % refers to the signal ratio). The method, boiled down: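 Following a 16 h, 37 C exposure of reporter HepG2 cells (ARE-driven beta-lactamase, 2,000 cells/well) to compounds, FRET substrate was applied for 2 h at room temperature and fluorescence intensity recorded.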

Potency data for 7 molecules are collected here from PubChem BioAssay (Tox21).

Molecules are shown by their SMILES. Several values for one entry are separate records, joined by “and”; a condition that tells them apart may be missing. Equal values may be shown once. Records with an inconclusive call do not appear. Activity calls are given as the source filed them. Unless noted, calls follow the shape of the dose curve; as a rule, active = well fitted curve in the direction sought with a large enough effect in the repeat runs; inconclusive = weak or mixed curves; inactive = no such curve, though single readings can be large; an effect the other way counts as inactive or inconclusive.

Sequence of Aryl hydrocarbon receptor (Homo sapiens) (P35869 whole entry, looked up): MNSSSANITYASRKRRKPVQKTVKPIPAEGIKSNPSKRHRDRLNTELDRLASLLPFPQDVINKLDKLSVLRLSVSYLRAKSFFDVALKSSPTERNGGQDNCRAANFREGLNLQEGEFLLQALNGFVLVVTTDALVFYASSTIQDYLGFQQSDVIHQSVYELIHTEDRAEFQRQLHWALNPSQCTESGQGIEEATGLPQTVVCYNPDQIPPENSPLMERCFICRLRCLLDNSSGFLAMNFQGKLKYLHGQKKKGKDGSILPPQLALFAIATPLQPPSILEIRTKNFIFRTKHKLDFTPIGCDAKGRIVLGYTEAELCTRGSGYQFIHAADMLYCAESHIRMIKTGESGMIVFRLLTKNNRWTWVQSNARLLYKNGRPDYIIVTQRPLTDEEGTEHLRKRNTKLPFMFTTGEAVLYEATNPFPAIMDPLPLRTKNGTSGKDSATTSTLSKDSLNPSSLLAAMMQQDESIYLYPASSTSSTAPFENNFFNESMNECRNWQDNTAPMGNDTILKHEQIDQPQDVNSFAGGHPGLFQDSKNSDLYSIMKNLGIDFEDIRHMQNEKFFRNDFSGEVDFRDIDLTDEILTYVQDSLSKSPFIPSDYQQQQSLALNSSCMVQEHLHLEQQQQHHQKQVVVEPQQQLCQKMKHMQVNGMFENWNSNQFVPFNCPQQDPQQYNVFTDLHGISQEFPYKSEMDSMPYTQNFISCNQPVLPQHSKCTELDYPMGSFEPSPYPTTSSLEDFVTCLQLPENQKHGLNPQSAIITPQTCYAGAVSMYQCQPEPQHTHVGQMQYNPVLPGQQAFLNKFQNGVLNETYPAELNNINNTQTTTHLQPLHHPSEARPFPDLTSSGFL
Sequence of Peroxisome proliferator-activated receptor gamma (Homo sapiens) (P37231 whole entry, looked up): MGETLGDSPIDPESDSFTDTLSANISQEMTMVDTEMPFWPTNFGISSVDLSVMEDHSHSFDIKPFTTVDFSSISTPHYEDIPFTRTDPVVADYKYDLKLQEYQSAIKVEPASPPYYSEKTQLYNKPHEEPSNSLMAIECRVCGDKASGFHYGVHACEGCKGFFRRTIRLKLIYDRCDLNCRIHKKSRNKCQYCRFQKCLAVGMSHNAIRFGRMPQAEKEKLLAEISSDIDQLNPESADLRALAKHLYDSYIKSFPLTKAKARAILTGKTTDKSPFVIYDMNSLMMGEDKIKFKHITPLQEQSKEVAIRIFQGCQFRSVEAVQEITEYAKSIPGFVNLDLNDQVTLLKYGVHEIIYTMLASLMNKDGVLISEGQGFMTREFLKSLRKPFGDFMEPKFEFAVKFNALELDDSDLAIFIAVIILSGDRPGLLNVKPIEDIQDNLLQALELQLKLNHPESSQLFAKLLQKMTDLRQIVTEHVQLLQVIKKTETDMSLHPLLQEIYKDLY
Sequence of Peroxisome proliferator-activated receptor delta (Homo sapiens) (Q03181 whole entry, looked up): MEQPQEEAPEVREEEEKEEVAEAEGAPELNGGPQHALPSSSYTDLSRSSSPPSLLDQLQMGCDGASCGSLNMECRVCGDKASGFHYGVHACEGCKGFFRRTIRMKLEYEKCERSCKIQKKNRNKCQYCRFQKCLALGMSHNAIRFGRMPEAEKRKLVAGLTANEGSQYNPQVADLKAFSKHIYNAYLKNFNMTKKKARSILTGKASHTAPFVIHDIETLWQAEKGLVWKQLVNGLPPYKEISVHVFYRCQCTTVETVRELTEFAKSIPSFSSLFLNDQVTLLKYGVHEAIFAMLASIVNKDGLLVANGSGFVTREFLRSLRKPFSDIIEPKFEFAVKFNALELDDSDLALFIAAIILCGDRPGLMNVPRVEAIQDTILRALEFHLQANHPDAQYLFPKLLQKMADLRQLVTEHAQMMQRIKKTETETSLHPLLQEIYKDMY
Sequence of Bile acid receptor (Homo sapiens) (Q96RI1 whole entry, looked up): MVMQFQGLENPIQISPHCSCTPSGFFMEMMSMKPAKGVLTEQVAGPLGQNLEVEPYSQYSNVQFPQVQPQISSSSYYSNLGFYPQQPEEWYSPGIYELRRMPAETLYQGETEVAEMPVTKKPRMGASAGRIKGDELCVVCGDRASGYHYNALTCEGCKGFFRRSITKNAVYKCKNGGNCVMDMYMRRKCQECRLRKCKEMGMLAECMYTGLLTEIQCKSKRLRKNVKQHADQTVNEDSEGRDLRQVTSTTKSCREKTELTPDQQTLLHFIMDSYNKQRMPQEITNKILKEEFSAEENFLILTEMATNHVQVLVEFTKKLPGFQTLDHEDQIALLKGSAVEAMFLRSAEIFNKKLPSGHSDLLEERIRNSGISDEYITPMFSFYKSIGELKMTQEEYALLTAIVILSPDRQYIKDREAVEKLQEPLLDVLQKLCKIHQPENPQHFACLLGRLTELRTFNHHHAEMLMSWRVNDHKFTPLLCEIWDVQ

With `CC(C)CCOC(=O)/C=C/c1ccccc1`, the Potency entry in experiment [1], in [2], in experiment [3], in experiment [4], in [5] and in experiment [6] was “inactive” in each case. In addition, the Potency result in [7], in experiment [8], in [9], in experiment [10], in [11] and in [12] was “inactive” throughout. The Potency result in experiment [13], in [14], in experiment [15] and in [16] was “inactive” throughout.
Regarding `Cc1c(F)c(N2CCNC(C)C2)cc2c1c(=O)c(C(=O)O)cn2C1CC1` (stereo not drawn), the Potency result in experiment [1], in [2], in experiment [3], in experiment [4], in [5] and in experiment [6] was “inactive” each time. Moreover, the Potency entry in experiment [7], in experiment [17], in experiment [8], in experiment [9], in experiment [10] and in experiment [11] was “inactive” throughout. In addition, the Potency entry in [13], in experiment [15], in [16] and in experiment [18] was “inactive” throughout.
Take `CN(C)c1ccc(C(=C2C=CC(=[N+](C)C)C=C2)c2ccc(N(C)C)cc2)cc1`: the Potency is 10.6 µM (active) and 3.05 µM (active) and 7.7 µM (active) in [1]; 2.42 µM (active) in [2]; 9.44 µM (active) and 19.2 µM (active) and 24.3 µM (active) in experiment [3]; 8.49 µM (active) in experiment [4]; 1.94 µM (active) and 1.95 µM (active) and 5.96 µM (active) in experiment [5]; 9.64 µM (active) and 10.9 µM (active) and 11.9 µM (active) in experiment [6]. For the same molecule, the Potency in experiment [8] is 6.88 µM (active) and 7.76 µM (active) and 8.41 µM (active); in experiment [10], 17.3 µM (active) and 17.4 µM (active) and 6.68 µM (active); in experiment [12] it was 16.8 µM (active); in [13], 10.9 µM (active) and 19.5 µM (active) and 10.6 µM (active); in experiment [15], 21.8 µM (active) and 27.5 µM (active) and 13.3 µM (active). For the same molecule, the Potency result in experiment [14] and in experiment [16] was “inactive” each time.
Take `CCCCN(CCCC)CC(O)c1cc(Cl)cc2c1-c1ccc(Cl)cc1/C2=C/c1ccc(Cl)cc1` (stereo not drawn): the Potency entry in [1], in [3], in experiment [4], in [5], in experiment [19] and in experiment [18] was “inactive” in each case. In addition, the Potency in [2] is 26.6 µM (active); in [10], 29.8 µM (active); in [13] it was 29.8 µM (active).
For `CCC(CC)(CC(=O)Nc1cccc(/C=C/c2nc(C3CCC3)cs2)c1)C(=O)O`, the Potency entry in experiment [1], in [3], in [4], in experiment [5], in experiment [7] and in experiment [10] was “inactive” in each case. Moreover, the Potency entry in [11], in [14] and in experiment [15] was “inactive” in each case. Besides, in experiment [2], the Potency is 8.41 µM (active).
With `CCN(CC)c1ccc2c(-c3ccc(S(=O)(=O)O)cc3S(=O)(=O)[O-])c3ccc(=[N+](CC)CC)cc-3oc2c1`, the Potency in experiment [1] is 3.98 µM (active); in [3], 6.31 µM (active). Moreover, the Potency entry in experiment [2], in experiment [4], in experiment [5], in experiment [19], in experiment [17] and in experiment [9] was “inactive” throughout. The Potency result in [11], in [12], in [13], in experiment [14], in [16] and in experiment [18] was “inactive” each time.
`Oc1c(I)cc(Cl)c2cccnc12`: the Potency result in [1], in experiment [3], in experiment [4], in experiment [13], in experiment [15] and in experiment [16] was “inactive” each time. For the same molecule, the Potency in experiment [2] is 944 nM (active) and 61 µM (active); in experiment [5] it was 4.36 µM (active) and 5.96 µM (active); in experiment [6], 68.5 µM (active); in [18] it was 8.69 µM (active).
